In PubChem BioAssay (NCATS):
Where “and” joins values, the source holds several entries; their conditions need not be identical. Identical values can stand only once. Inconclusive results are not listed. Calls of active or inactive are those of the source. Unless noted, the call rests on the fitted dose curve; in most records, active means well fitted curve in the direction sought with a large enough effect; inconclusive means small, poorly fitted or top-dose-only effect, or another doubt; inactive means no such curve, though single readings can be large; an effect the other way counts as inactive or inconclusive.

Legend:
[1] = Cell Viability - Jurkat (AID 426;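 active means dose-dependent loss of cell ATP signal giving a full or clear fitted curve, ranked by lower potency value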;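 further: potency means the concentration at half of the fitted maximal effect; cells exposed to compound for 40 hours at 37 °C before ATP read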); conditions: qHTS
How it was run: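 Seed 5000 Jurkat E6-1 cells/well; add compound; incubate 40 hr at 37 °C; add CellTiter-Glo; wait 20 min at room temperature; read luminescence. Fit concentration-response with Hill equation for AC50.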

[2] = Cell Viability - Hek293 (AID 427;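 active means compounds whose dose-response curve shows a full or clear partial loss of cell viability, called from curve shape rather than a numeric limit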;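 further: potency means the concentration at half of the fitted maximal effect; cells exposed to compound for 40 hours at 37 °C before reading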); conditions: qHTS
How it was run: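 qHTS, human embryonic kidney (adenovirus-transformed) cells; 40 hr cpd, 37 °C; CellTiter-Glo ATP luminescence. Norm: DMSO = 0, 100 uM tamoxifen = 100% inhibition. Hill-fit AC50.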

[3] = Cell Viability - N2a (AID 540); conditions: N2a mouse neuroblastoma cell viability; at 92.2 µM (top of the series);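 further: cells exposed to compound for 40 h at 37 °C; plate controls were DMSO alone for no effect and tamoxifen control for full effect; nearly all actives have a fitted effect of over 45% in size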
How it was run: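 First, 1500 N2a cells per well incubate 5 hr at 37 °C; next, compounds are added and incubated 40 hr at 37 °C; finally CellTiter-Glo is added and luminescence read after 20 min, with AC50 derived by Hill modeling.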

[4] = Cell Viability - H-4-II-E (AID 543); conditions: H-4-II-E rat hepatoma viability; series mostly up to 92.2 µM;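 further: cells exposed to compound for 40 hours; on the % scale 0 is the no-effect control and ±100 the full control effect; nearly all actives have a fitted effect of over 35% in size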
How it was run: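 Here, cytotoxicity is measured in the rat hepatoma line H-4-II-E as loss of intracellular ATP after 40 hr compound treatment, detected by luciferase luminescence.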

[5] = Cellular Toxicity (caspase-3) HepG2 (AID 654); conditions: HepG2 caspase-3 activation, luminescence, 0% = DMSO only, 100% = tamoxifen; series mostly up to 92.2 µM;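 further: cells exposed to compound for 16 hours before reading; 0% = DMSO alone and 100% = caspase signal from 100 µM tamoxifen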
How it was run: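 qHTS, HepG2, 1500 cells/well, complete medium; cpd 16 h 37 °C; Caspase-Glo 3/7, 20 min RT; lum. Norm: DMSO vs 100 uM tamoxifen; AC50 Hill fit.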

[6] = Cellular Toxicity (caspase-3) Hek293 (AID 664); conditions: HEK293 caspase-3 activation, DMSO = 0%, 100 µM tamoxifen = 100%; series mostly up to 92.2 µM;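 further: cells exposed to compound for 16 h at 37 °C before readout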
How it was run: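 Activation of caspase-3/7 is measured as increased luminescence from cleaved peptide-aminoluciferin substrate in HEK293 cells treated 16 hours at 37 °C. AC50 values come from Hill-equation fits of concentration-response data.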

[7] = Cellular Toxicity (caspase-3) NIH 3T3 (AID 666); conditions: NIH 3T3 caspase-3 activation, apoptosis/toxicity, 0% DMSO, 100% is 100 µM tamoxifen; series mostly up to 92.2 µM;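 further: caspase signal read after 16 h compound exposure; 0% = DMSO basal and 100% = 100 µM tamoxifen stimulation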
How it was run: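 Concentration-response qHTS in NIH 3T3 mouse fibroblasts scores caspase-3/7 activation as rising luminescence after 16 hr compound exposure. Signals are scaled between DMSO-only and 100 uM tamoxifen.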

[8] = MultiTox-Fluor Cytotoxicity Assay - LYMP1-001 - Dead Cells (AID 946); conditions: LYMP1-001 lymphoblastoid cells, dead-cell protease fluorescence; series mostly up to 92.2 µM
How it was run: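 Seed 2500 LYMP1-001 cells/well, incubate 5 hr at 37 C; add compound, 16 hr at 37 C; add MultiTox-Fluor reagent, 60 min RT; read dead-cell fluorescence Ex/Em=485/520. Normalize to DMSO and 15 uM tetraoctylammonium bromide.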

[9] = Cell Viability - LYMP1-002 - Assay at 16 hr (AID 948); conditions: LYMP1-002 lymphoblastoid cell viability; series mostly up to 92.2 µM;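 further: 0% = DMSO alone and full effect = 92 µM tetraoctylammonium bromide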
How it was run: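 Seed 2500 LYMP1-002 cells per well in complete medium and hold 5 hr at 37 C. Add compound across a concentration series and incubate 16 hr at 37 C. Add CellTiter-Glo, wait 30 min at room temperature, read luminescence.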

[10] = MultiTox-Fluor Cytotoxicity Assay - LYMP1-003 - Dead Cells (AID 961); conditions: LYMP1-003 lymphoblastoid cells, dead-cell protease fluorescence; series mostly up to 92.2 µM; further: nearly all actives have a fitted effect of over 70% in size
How it was run: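 LYMP1-003 lymphoblastoid, 2500 cells/well, 5 hr settle then 16 hr cpd at 37 C; MultiTox-Fluor reagent 60 min RT; Ex/Em 485/520 dead-cell signal; norm. DMSO = 0%, 15 uM tetraoctylammonium bromide = 100%; Hill AC50.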

[11] = Cell Viability - LYMP1-003 - Assay at 40 hr (AID 964); conditions: LYMP1-003 lymphoblastoid viability; series mostly up to 92.2 µM; further: on the % scale 0 is the no-effect control and ±100 the full control effect; nearly all actives have a fitted effect of over 60% in size
How it was run: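 This qHTS cytotoxicity screen treats human lymphoblastoid cells (LYMP1-003) with compounds for 40 hr and quantifies cellular ATP via luciferase luminescence.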

[12] = Cell Viability - LYMP2-025 (AID 976); conditions: LYMP2-025 lymphoblastoid cell viability; series mostly up to 92.2 µM;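 further: cells exposed to compound for 24 h at 37 °C; plate controls were DMSO only for no effect and tetraoctylammonium bromide control for full effect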
How it was run: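 In qHTS format, LYMP2-025 lymphoblastoid cells in complete culture medium received compound for 24 hr; ATP-based CellTiter-Glo signal gave viability, with AC50 derived by Hill equation.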

[13] = Cell Viability - LYMP2-006 (AID 978); conditions: LYMP2-006 lymphoblastoid cell viability, qHTS; series mostly up to 92.2 µM;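 further: cells exposed to compound for 24 hours; on the % scale 0 is the no-effect control and ±100 the full control effect; nearly all actives have a fitted effect of over 60% in size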
How it was run: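 Cells are seeded at 2500 per well and rested 5 hr at 37 C. Compounds are added across a concentration series for 24 hr at 37 C, after which ATP is quantified by luciferase luminescence.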

[14] = Cell Viability - LYMP2-008 (AID 980); conditions: LYMP2-008 lymphoblastoid cell viability, qHTS; series mostly up to 92.2 µM;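 further: cells exposed to compound for 24 h at 37 °C; on the % scale 0 is the no-effect control and ±100 the full control effect; nearly all actives have a fitted effect of over 60% in size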
How it was run: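 Acute cytotoxicity is scored as concentration-dependent loss of cellular ATP in a human lymphoblastoid line after 24 hr treatment at 37 C. ATP is quantified by luciferase luminescence.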

[15] = Cell Viability - LYMP1-002 - Assay at 24 hr (AID 993); conditions: LYMP1-002 lymphoblastoid cells viability; series mostly up to 92.2 µM; further: on the % scale 0 is the no-effect control and ±100 the full control effect
How it was run: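 qHTS, LYMP1-002 lymphoblastoid, 24 h cpd, 37 C, CellTiter-Glo ATP luminescence; AC50 via Hill eq.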

[16] = Cell Viability - LYMP1-002 - Assay at 40 hr (AID 994); conditions: LYMP1-002 lymphoblastoid cell viability; series mostly up to 92.2 µM;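 further: 0% = DMSO only and full inhibition = 92 µM tetraoctylammonium bromide; nearly all actives have a fitted effect of over 60% in size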
How it was run: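 Viability in the human lymphoblastoid line was measured as intracellular ATP via CellTiter-Glo after 40 hr compound exposure. Tetraoctylammonium bromide served as positive control.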

[17] = qHTS assay for small molecule agonists of retinoid X receptor alpha signaling (AID 588544); conditions: HEK293T RXRa-UAS-bla, beta-lactamase reporter, 18 h; 530 nm emission
[18] = molecular target: Tumor necrosis factor (Homo sapiens) (UniProt P01375); experiment: qHTS assay to identify small molecules that stimulate Tumor Necrosis Factor-alpha (TNF-alpha) secretion (AID 651757; active means well fitted curve in the direction sought with a large enough effect in the signal ratio; the % refers to the signal ratio; further: 0% is about no effect); conditions: Human cells, HTRF 665/615 ratio; series mostly up to 92.2 µM
How it was run: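 Secreted TNF-alpha from compound-treated THP-1 cells (17 hrs, 37 C) was quantified with a homogeneous time-resolved fluorescence antibody assay.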

[19] = qHTS assay for small molecule agonists of the antioxidant response element (ARE) signaling pathway measured by Nrf2-dependant transcriptional activity (AID 720636; active means well fitted curve in the direction sought with a large enough effect in the repeat runs; an effect the other way counts as inactive or inconclusive; further: % of control where 0% means no effect); conditions: ARE-luc HepG2, Nrf2 luciferase reporter, 16 h; series mostly up to 92.4 µM
How it was run: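 ARE-luc HepG2 cells carrying an Nrf2-responsive luciferase reporter were plated in medium with 1% dialyzed FBS, left 6 hr at 37 C to attach, then exposed to compound for 16 hr. Luciferase luminescence was read after ONE-Glo addition.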

[20] = MultiTox-Fluor Cytotoxicity Assay - LYMP1-002 - Live Cells (AID 955); conditions: LYMP1-002 lymphoblastoid live-cell protease fluorescence viability; series mostly up to 46.1 µM; further: on the % scale 0 is the no-effect control and ±100 the full control effect
How it was run: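 Cytotoxicity in the human lymphoblastoid line LYMP1-002 is measured as loss of live-cell protease activity after 16 h treatment in complete culture medium. AC50 is derived from Hill-equation fits of qHTS concentration-response data.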

Sequence of Tumor necrosis factor (Homo sapiens) (P01375 whole entry, looked up): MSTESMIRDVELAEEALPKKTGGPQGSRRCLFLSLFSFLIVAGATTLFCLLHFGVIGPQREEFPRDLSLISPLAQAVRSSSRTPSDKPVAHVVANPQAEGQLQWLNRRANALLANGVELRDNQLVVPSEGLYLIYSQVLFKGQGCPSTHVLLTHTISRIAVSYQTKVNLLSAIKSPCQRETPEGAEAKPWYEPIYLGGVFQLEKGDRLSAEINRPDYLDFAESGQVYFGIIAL

[O-][Br+2]([O-])O
8.99% and 2.4%: max response [17]
inactive: Potency [1] > 92 µM | Potency [2] > 92 µM | activity change, negative = cytotoxicity [3] -3.27% and 7.55% | Potency [4] | outcome [5] | outcome [6] | outcome [7] | Potency [8] | Potency [9] | Potency [10] | Potency [11] | Potency [12] | Potency [13] | Potency [14] | Potency [15] | Potency [16] | outcome [18] | outcome [19]

Clc1ccc2ccccc2c1
-15.7%: max response [17]
inactive: Potency [1] > 92 µM | Potency [2] > 92 µM | activity change, negative = cytotoxicity [3] 3.7% | Potency [4] | outcome [5] | outcome [6] | outcome [7] | Potency [8] | Potency [9] | outcome [20] | Potency [10] | Potency [11] | Potency [12] | Potency [13] | Potency [14] | Potency [15] | Potency [16] | outcome [18] | outcome [19]

C[N+](C)(C)Cc1ccccc1
3.34% and -11.4%: max response [17]
inactive: Potency [1] > 92 µM | Potency [2] > 92 µM | activity change, negative = cytotoxicity [3] -22% | Potency [4] | outcome [5] | outcome [6] | outcome [7] | Potency [8] | Potency [9] | outcome [20] | Potency [10] | Potency [11] | Potency [12] | Potency [13] | Potency [14] | Potency [15] | Potency [16] | outcome [18] | outcome [19]

C=CC(=C)C
8.28%: max response [17]
inactive: Potency [1] > 92 µM | Potency [2] > 92 µM | activity change, negative = cytotoxicity [3] 4.7% | Potency [4] | outcome [5] | outcome [6] | outcome [7] | Potency [8] | Potency [9] | outcome [20] | Potency [10] | Potency [11] | Potency [12] | Potency [13] | Potency [14] | Potency [15] | Potency [16] | outcome [18] | outcome [19]

CCOc1ccc(N)cc1
-1.09%: max response [17]
inactive: Potency [1] > 92 µM | Potency [2] > 92 µM | activity change, negative = cytotoxicity [3] -4.95% | Potency [4] | outcome [5] | outcome [6] | outcome [7] | Potency [8] | Potency [9] | outcome [20] | Potency [10] | Potency [11] | Potency [12] | Potency [13] | Potency [14] | Potency [15] | Potency [16] | outcome [18] | outcome [19]

CC(C)(C)OOC(C)(C)C
-0.936%: max response [17]
inactive: Potency [1] > 92 µM | Potency [2] > 92 µM | activity change, negative = cytotoxicity [3] -8.54% | Potency [4] | outcome [5] | outcome [6] | outcome [7] | Potency [8] | Potency [9] | outcome [20] | Potency [10] | Potency [11] | Potency [12] | Potency [13] | Potency [14] | Potency [15] | Potency [16] | outcome [18] | outcome [19]

C=CC(C)=O
-8.63%: max response [17]
inactive: Potency [1] > 92 µM | Potency [2] > 92 µM | activity change, negative = cytotoxicity [3] 3.67% | Potency [4] | outcome [5] | outcome [6] | outcome [7] | Potency [8] | Potency [9] | outcome [20] | Potency [10] | Potency [11] | Potency [12] | Potency [13] | Potency [14] | Potency [15] | Potency [16] | outcome [18] | outcome [19]
